Results reported in PubChem BioAssay AID1851 (National Center for Advancing Translational Sciences (NCATS), 2009).
Hit rate of the full screen: of about 16,000 compounds, about 5,100 (32%) were called active. About 25% were inconclusive and are not listed. Calls follow the shape of the dose curve; as a rule, active = well fitted curve in the direction sought with a large enough effect; inconclusive = small, poorly fitted or top-dose-only effect, or effect the other way; inactive = no such curve, though single readings can be large or run the other way. The list shows a part of the results.

target: Cytochrome P450 3A4 (Homo sapiens) (UniProt P08684); test: Cytochrome panel assay with activity outcomes; settings: recombinant CYP, pro-luciferin dealkylation, luminescence, p450-cyp3a4; series mostly up to 57.1 µM
% is scaled to controls: 0 for no effect and ±100 for the full control effect.

Sequence of Cytochrome P450 3A4 (Homo sapiens) (P08684 whole entry, looked up): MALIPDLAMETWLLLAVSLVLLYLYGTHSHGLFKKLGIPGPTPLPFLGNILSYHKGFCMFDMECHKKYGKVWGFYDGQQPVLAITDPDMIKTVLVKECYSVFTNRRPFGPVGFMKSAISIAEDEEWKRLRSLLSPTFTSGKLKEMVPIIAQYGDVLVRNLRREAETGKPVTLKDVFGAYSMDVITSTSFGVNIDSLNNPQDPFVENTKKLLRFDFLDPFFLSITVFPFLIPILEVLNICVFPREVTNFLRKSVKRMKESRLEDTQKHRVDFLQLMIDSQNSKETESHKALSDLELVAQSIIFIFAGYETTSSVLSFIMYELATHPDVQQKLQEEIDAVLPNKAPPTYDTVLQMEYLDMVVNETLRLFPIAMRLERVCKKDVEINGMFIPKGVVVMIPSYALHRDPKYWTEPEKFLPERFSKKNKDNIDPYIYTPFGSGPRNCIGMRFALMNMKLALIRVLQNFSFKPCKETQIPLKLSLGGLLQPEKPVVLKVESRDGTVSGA

AC50, inactive:
Cc1ccc(C(=O)NC(=S)Nc2cc(C(F)(F)F)ccc2Cl)cc1
CN(CC(=O)O/N=C(\N)c1ccccn1)S(=O)(=O)c1ccccc1
CN[C@@H]1[C@H](O[C@H]2[C@@H](O[C@@H]3[C@@H](O)[C@@H](O)[C@@H](N=C(N)N)[C@@H](O)[C@@H]3N=C(N)N)O[C@@H](C)[C@]2(O)CO)O[C@H](CO)[C@@H](O)[C@@H]1O
O=c1oc(-c2ccco2)nc2c1cnn2-c1ccccc1
CC[N+](CC)(CC)CC(=O)Nc1c(C)cccc1C
Cc1noc(C)c1C(=O)N1CCC2(CCCN(C(c3ccccc3)c3ccccc3)C2)CC1
CC(=O)OCC1=C(C(=O)O)N2C(=O)[C@@H](NC(=O)Cc3cccs3)[C@@H]2SC1
NCCCCCC(=O)O
O=C(Cc1ccc(Cl)cc1)N1CCN(C(=O)c2ccco2)CC1
CCOC(=O)N/N=C/c1ccc(C)o1
CCCS(=O)(=O)N1CCCC(C(=O)N2CCN(C(=O)OCC)CC2)C1 (centres undefined)
O=C(O)CCC(=O)N1CCc2cc(S(=O)(=O)N3CCCCC3)ccc21
O=C1Nc2cc(C(=O)N3CCOCC3)ccc2SC1N1CCOCC1 (centres undefined)
CCn1c(C)nc2cc(C(=O)NNS(=O)(=O)c3ccccc3F)ccc21
O=C(COC(=O)COc1ccccc1)Nc1ccc(OC(F)(F)F)cc1
CC1CCN(CC(=O)Nc2cccc([N+](=O)[O-])c2)CC1
Cc1nnc(NC(=O)CCC(=O)NCc2cccs2)s1
O=C(Nc1ccc2ccccc2c1)c1onc2c1CCCC2
CN(C)CCNc1oc(COc2ccc(Cl)cc2Cl)nc1C#N
c1ccc(-c2nnc(SCCC3OCCCO3)o2)cc1
CC(=O)c1c(O)c(C)c(-c2ccccc2)n(-c2ccccc2)c1=O
CCOc1ccc(NC(=S)NC(=O)/C=C/c2ccc(OC)c(OC)c2)c([N+](=O)[O-])c1
CC(C)C(NC(=O)OCc1ccccc1)C(=O)O (centres undefined)
O=C(O)/C=C/c1cn(-c2ncc(C(F)(F)F)cc2Cl)c2ccccc12
O=c1nc(N2CCOCC2)ccn1-c1nc(-c2ccccc2)oc1-c1ccccc1
N=c1nc(N2CCCCC2)cc(N)n1O
C=CCNC(=O)CC(=O)N/N=C/c1cccc(Br)c1
Cc1[nH]c2ccccc2c1/C=C/c1cc[n+](C)cc1
CCN(CC)CCOC(=O)c1ccc(N)cc1
CN(C)CCNC(=O)C1CCCNC1=O (centres undefined)
Cc1cccc(C(=O)NNC(=O)C(=O)NC(C)(C)C)c1
Cc1ccccc1Oc1ncnc2sccc12
COc1cc(Br)cc2cc(C(=O)NCC3CCCO3)c(=O)oc12 (centres undefined)
C[C@@H](O)[C@H]1C(=O)N2C(C(=O)O)=C(S[C@@H]3CN[C@H](C(=O)N(C)C)C3)[C@H](C)[C@H]12
CCC(C)(C)NC(=O)c1ccc2c(c1)N(CC(=O)OC)C(=O)C(C)(C)O2

AC50, active:
COCCNc1nc(-c2ccccc2C(F)(F)F)nc2ccccc12 12.6 µM
COc1ccccc1N1CCN(C(=O)C(NS(=O)(=O)c2cccs2)c2ccccc2)CC1 (centres undefined) 2 µM
COc1ccc([N+](=O)[O-])cc1NC(=O)CC(C)c1ccccc1 (centres undefined) 7.08 µM
CO/N=C\c1ccc(C(=O)N2[C@H](c3ccc(C)cc3)[C@@H](C)CC[C@H]2C(=O)OC)cc1 3.16 µM
CCOC(=O)C[n+]1c(C)sc2ccc(OC)cc21 3.55 µM
COC(=O)c1c(-n2c(C)cc(C=O)c2C)sc2c1CCCC2 7.08 µM
CCOC(=O)N1CCN(C(=O)c2cc(-c3ccc(F)cc3)[nH]c2C)CC1 11.2 µM
CCCOc1ccc(Cn2c(C)nc([N+](=O)[O-])c2SCC(O)COC)cc1[N+](=O)[O-] (centres undefined) 14.1 µM
COC(=O)[C@@]1(Cc2ccc(OC)cc2)[C@H]2c3cc(C(=O)N4CCCC4)n(CCn4cc([N+](=O)[O-])nc4C)c3C[C@H]2CN1C(=O)c1ccccc1 3.98 µM
CN(CCc1ccc(Cl)c(Cl)c1)CCN1CCCCCC1 10 µM
CS(=O)(=O)Nc1cccc(-c2ccc3ncnc(NCCN4CCOCC4)c3c2)c1 15.8 µM
CC(C)(C)OC(=O)NCCc1nnc(SCC(=O)Nc2cccc(Cl)c2)o1 11.2 µM
Cc1ccc2cc(C)c3nnc(SCC(=O)NCc4ccco4)n3c2c1 22.4 µM
COc1cccc(/C=N/Nc2nc(N3CCCC3)nc(N3CCCC3)n2)c1O 10 µM
COc1ccc(NC(=O)c2ccc(C)cc2Cl)c([N+](=O)[O-])c1 20 µM
Cc1ccc(C2CC(C(F)(F)F)n3nc(C(=O)NCCN4CCOCC4)cc3N2)cc1 (centres undefined) 7.94 µM
COc1ccc(CNC(=O)C(c2ccc(C)cc2)N(Cc2cccs2)C(=O)c2ccc3c(c2)OCCO3)cc1 (centres undefined) 1 µM
CCc1c2c(nc3c(C(C)C)cccc13)-c1cccc(=O)n1C2 15.8 µM
c1ccc(CN2c3ccccc3-c3nc4ccccc4n3C2c2ccccn2)cc1 (centres undefined) 3.16 µM
CN(Cc1ccco1)c1ncnc2ccc(-c3cccnc3)cc12 3.98 µM
N#C/C(=C\c1ccc(O)c(O)c1)C(=O)NCCCc1ccccc1 2.51 µM
O=C(CN(c1ccccc1)S(=O)(=O)c1ccccc1)NCCSCc1ccco1 14.1 µM
CCC(C)NC(=O)C1c2cc(OC)c(OC)cc2C(=O)N(C)C1c1cccs1 (centres undefined) 5.62 µM
CC(=O)NCCNc1ncnc2ccc(-c3ccc4c(c3)OCO4)cc12 5.01 µM
COc1ccc(N(CC(=O)N/N=C/c2cccs2)S(=O)(=O)c2ccc(OC)c(OC)c2)cc1 1.12 µM
COc1ccc(C(C(=O)NC2CCCC2)N(Cc2ccc(F)cc2)C(=O)c2ccn[nH]2)cc1OC (centres undefined) 3.98 µM
COCCn1c(=O)c(-c2cn(C)c3ccccc23)nc2cnc(N3CCNCC3)nc21 25.1 µM
CCc1ccccc1NC(=O)C(C)n1nc([N+](=O)[O-])c(Br)c1C (centres undefined) 25.1 µM
CN(CCCNC(=O)c1cccn2c(=O)c3ccccc3nc12)Cc1ccccc1 1 µM
Cc1cnc(CNc2ncncc2-c2ccc(N(C)C)cc2)cn1 2 µM
Cc1[nH]nc2nc(SCC(=O)NCC3CCCO3)n(-c3ccc(Br)cc3)c(=N)c12 (centres undefined) 11.2 µM
Cc1cccc(N2CCN(C(=O)CCCn3c(=S)[nH]c4cc5c(cc4c3=O)OCO5)CC2)c1C 0.794 µM
Cc1cc(O)c(/C=N/Nc2cccc(Cl)c2)c(=O)o1 5.62 µM
COc1ccc(CNC(=O)Cc2csc(Nc3nc(=S)[nH]c4ccccc34)n2)cc1 1.26 µM
CN(C)c1cc2c(Nc3ccc4c(cnn4Cc4ccccc4)c3)ncnc2cn1 5.01 µM
O=C(c1ccco1)N1CCC2(CCCN(Cc3ccncc3)C2)CC1 5.01 µM
CN(C)C(=O)c1ccc(-c2nccc(NCc3cccs3)n2)cc1 25.1 µM
COc1ccc2[nH]c(-c3ccccc3)c(CCNC(C)=O)c2c1 12.6 µM
CN(C)C(=O)c1ccc(-c2cncnc2NCc2cccs2)cc1 3.16 µM
CN(C)c1ccc(-c2ccc3ncnc(N4CCNCC4)c3c2)cc1 20 µM
O/N=C/c1ccccc1OCc1ccc(Cl)cc1 12.6 µM
CNc1nc(-c2cccc(NS(C)(=O)=O)c2)nc2ccccc12 10 µM
O=C(Nc1cccc(F)c1)N1CC[C@@]2(CCCN(S(=O)(=O)c3ccccc3)C2)C1 25.1 µM
CCC/C=C(\CCC)C(NC(=O)c1cccs1)c1ccc(C(F)(F)F)cc1 (centres undefined) 2.51 µM

activity, negative = inhibition, inactive:
CC(C)=CCC/C(C)=C/CO/N=C1/C[C@@H](O)[C@@H](O)[C@@H]2[C@@H]3C(=O)N(C[C@@H]4CCCO4)C(=O)[C@H]3CC[C@@H]12 -23% [at 11.4 µM]
COc1cc(N=C(N)N=C(N)N)c2ncccc2c1 -8.88% [at 11.4 µM]
CCCC(c1cc(C(C)(C)C)c(O)cc1C)c1cc(C(C)(C)C)c(O)cc1C 5.69% [at 11.4 µM]
CNC[C@@H](SC)c1ccc(O)c(O)c1 -6.87% [at 11.4 µM]
CCCCN(c1ccccc1)c1ncnc2c1cnn2C -28% [at 11.4 µM]
Cn1c(=O)c2c(ncn2CN2CCN(Cn3cnc4c3c(=O)n(C)c(=O)n4C)CC2)n(C)c1=O 3.42% [at 11.4 µM]
O=CN[C@@H](Cc1cnc[nH]1)C(=O)O -4.87% [at 11.4 µM]
NC(=O)CNC(=O)[C@@H]1CC2(CC(c3ccc(Cl)cc3)=NO2)CN1C(=O)c1ccccc1 (some centres undefined) 16.2% [at 2.29 µM]
O=C(O)[C@@H]1CS[C@@]2(CCCN(Cc3ccccc3)C2)N1 0.282% [at 11.4 µM]
COc1ccc(OC)c(CNC(=O)CCNC(=O)Cn2ccc3ccccc3c2=O)c1 5.01% [at 2.29 µM]
CCCOc1ccc(-c2nc(N)n[nH]2)cc1 8.08% [at 11.4 µM]
CCCCCCCCC(=O)N/N=C/c1cccc(Br)c1 -6.69% [at 11.4 µM]
NC(=S)SCCC(=O)O -7.17% [at 11.4 µM]
COc1cc(C2SCCCCCCCCCCSC(c3ccc(O)c(OC)c3)SCCCCCCCCCCS2)ccc1O (centres undefined) 12.5% [at 11.4 µM]
NCC[C@H](O)C(=O)N[C@H]1C[C@@H](N)[C@@H](O[C@H]2O[C@@H](CN)[C@@H](O)[C@@H](O)[C@@H]2O)[C@@H](O)[C@@H]1O[C@H]1O[C@@H](CO)[C@@H](O)[C@@H](N)[C@@H]1O -8.79% [at 25.6 µM]
